Results taken from PubChem BioAssay AID818 (SRMLSC, 2007).
Among all 140,000 compounds or so, about 2,100 (1.5%) were called active. This excerpt belongs to a sample that is enriched for actives. A number with no mark means an inactive call.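 The calls were made as follows: active = viability at or under a set limit, the compound median less 4 SD (cut at about 6% in these data); inactive = the rest.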

Test: primary screen for growth suppressors in beta-catenin knockout HCT116 cells (colon tumor, human) (AID 818);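 also: 0% = Hyamine 1622 control at 20 µM and 100% = untreated cell control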
Details: CellTiter-Glo, 60 h, at 10 µM, active compounds read low
With `CCC(CC)C(=O)N1CCN(c2cccc(C)c2C)CC1` the viability was 43.6%.
`CCCCCC(=O)Nc1ccc(S(=O)(=O)Nc2ccc(Cl)nn2)cc1` showed a viability of 102%.
`COc1cc(NS(=O)(=O)c2ccccc2)ccc1-n1nc(C)cc1C` gave a viability of 101%.
In the case of `Cc1csc(NC(=O)CN2CCCCCC2)n1`, the viability is reported as 93.4%.
`CCOC(=O)NN1C(=O)c2ccccc2NC1c1ccccc1O` (stereo not drawn) showed a viability of 95%.
In the case of `Cc1ccc(-n2[nH]c(C)c(/C=N/NC(=O)c3cccc([N+](=O)[O-])c3)c2=O)cc1C`, the viability is reported as 3.51% (active).
With `NC(N)=N/N=C/c1ccc(OCc2ccc(Cl)cc2Cl)cc1` the viability was 1.64% (active).
Compound `O=C(c1ccc(CSc2ccccc2)cc1)N1CCCCCC1` has a viability of 65.2%.
Compound `Cc1ccnc(NS(=O)(=O)c2ccc(NC(=O)c3ccc(S(=O)(=O)N4CCOCC4)cc3)cc2)n1` has a viability of 97%.
In the case of `CCOC(=O)c1c(NC(=O)C2(C)Cc3ccccc3C(=O)O2)sc2c1CCCC2` (stereo not drawn), the viability is reported as 79.4%.
For `Cc1ccc(/C=N/NC(=O)COc2ccccc2-c2ccccc2)cc1`, the viability was 13.9%.
In the case of `O=C(/C=C/Sc1ncn[nH]1)c1ccc(Cl)cc1`, the viability is reported as 4.54% (active).
In the case of `COC(=O)CN1C(C)=Nc2ccc(Br)cc2C1c1ccccc1` (stereo not drawn), the viability is reported as 0.76% (active).
For `O=C(NC(Nc1nc2ccc([N+](=O)[O-])cc2s1)(C(F)(F)F)C(F)(F)F)c1ccccc1`, the viability was 1.34% (active).
For `COc1ccc(O[C@H]2C=C[C@@H](c3ccccc3)O[C@@H]2CO/N=C/C[C@@H]2C=C[C@H](OC(C)=O)[C@@H](COC(C)=O)O2)cc1`, the viability was 88.8%.
`CC(C)n1c(C(O)c2ccccc2)nc2ccccc21` (stereo not drawn) showed a viability of 110%.
Compound `Cc1cc(C)nc(NC(=O)c2cccc([N+](=O)[O-])c2)c1` has a viability of 97.8%.
For `O=C(O)c1cccc(S(=O)(=O)Nc2ccc(O)cc2Sc2nc3ccccc3s2)c1`, the viability was 91.9%.
Work on `N#Cc1c(N)n(CCOC(=O)c2ccc(Cl)cc2)c2nc3ccccc3nc12` yielded a viability of 84.2%.
With `Nc1nc(SCC(=O)NNc2c(Cl)cc(Cl)cc2Cl)n[nH]1` the viability was 98.6%.
`CCC(C)NCCOCCOc1ccc(Br)cc1C` (stereo not drawn) showed a viability of 70.2%.
With `O=C(NCCN1CCN(Cc2ccccc2)CC1)c1cc2c(=O)[nH]c3ccccc3c2s1` the viability was 1.35% (active).
For `CCN1CCN(C(c2cccnc2)c2cc(Cl)c3cccnc3c2O)CC1` (stereo not drawn), the viability was 45.3%.
In the case of `Cc1[nH]n(-c2ccccc2)c(=O)c1/C=N/NC(=O)c1ccoc1C`, the viability is reported as 3.98% (active).
`CCOC(=O)c1cnc(-c2ccccc2)nc1Oc1ccc(C)cc1` showed a viability of 89.3%.
With `COc1ccc(/C=C(/CC(=O)Nc2ccc(C)cc2)c2nc3ccccc3s2)cc1` the viability was 73%.
Work on `CN(C)c1ccc(/C=N/NC(=O)c2ccc(Cn3cc(Br)cn3)o2)cc1` yielded a viability of 103%.
With `CC(=O)N1CC(C)c2scc(C)[n+]2-c2ccccc21` (stereo not drawn) the viability was 91.2%.
In the case of `Cc1nc2c(C(=O)NCc3cccs3)cnn2c(C)c1Cc1ccc(F)cc1`, the viability is reported as 83.5%.
In the case of `CSc1nc2ccccc2cc1/C=C(\C#N)c1ccc(Cl)cc1Cl`, the viability is reported as 4.22% (active).
With `COc1cccc(NC(=S)NCc2ccco2)c1` the viability was 96.7%.
Compound `CC(=O)NC(C)c1nc2ccccc2n1Cc1ccccc1F` (stereo not drawn) has a viability of 102%.
`Cc1ccc(C(=O)NC(C)c2ccccc2)cc1Br` (stereo not drawn) showed a viability of 83.5%.
Compound `CCOC(=O)C(NC(=O)CC(C)C)(Nc1sc2c(c1C(N)=O)CCCC2)C(F)(F)F` (stereo not drawn) has a viability of 97.2%.
`CCCC(NC(=O)c1ccco1)c1nc2ccccc2[nH]1` (stereo not drawn) showed a viability of 101%.
`CC1Cc2ccccc2N1C(=O)CSc1nnc(-c2ccc(S(=O)(=O)N3CCCC3)cc2)n1C` (stereo not drawn) gave a viability of 81%.
Work on `COC(=O)CN1C(=O)C(O)=C(C(C)=O)C1c1ccc([N+](=O)[O-])cc1` (stereo not drawn) yielded a viability of 86.9%.
`CC(=O)Nc1ccc(NC(=S)NC(=O)c2ccc([N+](=O)[O-])c(C)c2)cc1` gave a viability of 93.3%.
With `O=C(CC1NCCNC1=O)Nc1cc(Cl)cc(Cl)c1` (stereo not drawn) the viability was 87.8%.
`COC(=O)[C@@H]1CC[C@H](C)[C@@H](c2ccc(C)cc2)N1C(=O)c1ccc(/C=N/O[C@H](C)c2cn([C@@H]3COC[C@H]3O)nn2)cc1` gave a viability of 86.4%.
`O=C(O)C1CC(=O)N(Cc2cccnc2)C1` (stereo not drawn) showed a viability of 90.7%.
Work on `C/C(=N/NC(=O)CSc1ccccn1)c1ccc([N+](=O)[O-])cc1` yielded a viability of 94.1%.
`CCN1CCCC1CNc1ncnc2c1[nH]c1ccc(F)cc12` (stereo not drawn) gave a viability of 82.2%.
With `O=S(=O)(NCC1CCCO1)c1cnc(Cl)c(Cl)c1` (stereo not drawn) the viability was 69.3%.
For `CCOc1ccc2nc(Nc3nc4ccc(NC(C)=O)cc4s3)sc2c1`, the viability was 74.6%.
`O=C(Nc1cn(-c2ccccc2)nc1-c1ccccc1)c1ccccc1` gave a viability of 82%.
`CC(C)(C)c1ccc(C(=O)CSc2ncn[nH]2)cc1` showed a viability of 94.5%.
Work on `COC(=O)C1NN=C(C(=O)c2ccc(Br)cc2)C1c1cccc(Br)c1` (stereo not drawn) yielded a viability of 96.8%.
With `COc1ccc(CC(=O)Nc2ccc(C(=O)NC(C)(C)C)cc2)cc1` the viability was 84.5%.
Work on `CCc1ccc(NC(=O)C(C)OC(=O)/C=C/c2cccc([N+](=O)[O-])c2)cc1` (stereo not drawn) yielded a viability of 90.3%.
In the case of `CCc1ccc(-c2nn(-c3ccccc3)cc2CSC(=N)N)cc1`, the viability is reported as 1.57% (active).
In the case of `O=C(NN1C(=O)C2C3C=CC(C3)C2C1=O)c1ccco1` (stereo not drawn), the viability is reported as 93.7%.
For `CC(NC(=O)C(=O)NN=C1CCC(C(C)(C)C)CC1)c1ccccc1` (stereo not drawn), the viability was 98.5%.
With `CC(C)CC[n+]1ccn(C2=C([O-])c3ccccc3C(=O)/C2=N\S(=O)(=O)c2ccccc2)c1` the viability was 2.01% (active).
For `CC(C)(C)NC(=O)C(=O)NCc1ccncc1`, the viability was 98.5%.
With `COc1ccc(OC)c(-c2c(=O)n(OCc3ccccc3Br)c3ccccc3[n+]2[O-])c1` the viability was 74.9%.
Work on `CC1(C)CC(=O)C/C(=N\NC(=O)c2cccs2)C1` yielded a viability of 93%.
For `COc1cccc(CNCCc2c[nH]c3ccccc23)c1OCc1ccccc1F`, the viability was 0.88% (active).
